Reference: PubChem BioAssay (EPA / NIEHS)
Calls of active or inactive are those of the source. Rule for the calls: active = hit-call score of the fitted dose curve at least 0.9, where 1 is the maximum; inactive = score below 0.9.

Assays:
Details in all cases: mRNA level, 48 h; actives raise or lower the signal
[1] = read-out: CYP2C9 (gene 1559); experiment: LTEA_HepaRG_CYP2C9: Life Technologies and Expression Analysis (LTEA) Assay for CYP2C9 using HepaRG (AID 2283484)
How it was run: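 HepaRG, 48 h dosing, 8-pt half-log series, top 100 uM, 0.5% DMSO vehicle. Read-out: CYP2C9 transcript by TaqMan qRT-PCR, housekeeping-normalized (ACTB/GAPDH/POLR2A). Gain or loss fitted vs DMSO baseline.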

[2] = read-out: CYP2E1 (gene 1571); experiment: LTEA_HepaRG_CYP2E1: Life Technologies and Expression Analysis (LTEA) Assay for CYP2E1 using HepaRG (AID 2283485)
How it was run: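 Assay uses 48 h exposure of HepaRG hepatic cells, eight concentrations to 100 uM. Expression of CYP2E1 is quantified by TaqMan qRT-PCR with ACTB, GAPDH and POLR2A normalization; curves fitted in both directions relative to vehicle.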

[3] = read-out: CYP4A11 (gene 1579); experiment: LTEA_HepaRG_CYP4A11: Life Technologies and Expression Analysis (LTEA) Assay for CYP4A11 using HepaRG (AID 2283486)
How it was run: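 Differentiated HepaRG cells, serum-free induction medium, exposed 48 h in duplicate to 8-point half-log series from 100 uM in 0.5% DMSO. CYP4A11 mRNA measured by qRT-PCR, normalized to ACTB, GAPDH, POLR2A; bidirectional fit versus DMSO.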

[4] = read-out: Cytochrome P450 3A4 (Homo sapiens) (UniProt P08684); experiment: LTEA_HepaRG_CYP3A4: Life Technologies and Expression Analysis (LTEA) Assay for CYP3A4 using HepaRG (AID 2283487)
How it was run: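 Differentiated HepaRG cells in serum-free induction medium exposed in duplicate for 48 h to 8 half-log concentrations up to 100 uM in 0.5% DMSO. CYP3A4 mRNA measured by qRT-PCR normalized to ACTB, GAPDH and POLR2A; bidirectional fit versus DMSO.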

[5] = read-out: Pro-epidermal growth factor (Homo sapiens) (UniProt P01133); experiment: LTEA_HepaRG_EGF: Life Technologies and Expression Analysis (LTEA) Assay for Epidermal growth factor (EGF) using HepaRG (AID 2283489)
How it was run: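 Differentiated human HepaRG cells, plated 48 h then switched to serum-free induction medium, were exposed for 48 h to test chemicals (8-point half-log series, top 100 uM, 0.5% DMSO). EGF mRNA was quantified by qRT-PCR, normalized to ACTB, GAPDH, POLR2A.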

[6] = read-out: Early growth response protein 1 (EGR1) transcription factor, EGR1 (gene 1958); experiment: LTEA_HepaRG_EGR1: Life Technologies and Expression Analysis (LTEA) Assay for Early growth response protein 1 (EGR1) transcription factor using HepaRG (AID 2283490)
How it was run: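 HepaRG, 48 h exposure, 8-pt half-log series from 100 uM, 0.5% DMSO vehicle; EGR1 transcript by TaqMan qRT-PCR (Fluidigm array), housekeeping-normalized; bidirectional fit relative to DMSO baseline.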

[7] = read-out: Ezrin (EZR), EZR (gene 7430); experiment: LTEA_HepaRG_EZR: Life Technologies and Expression Analysis (LTEA) Assay for Ezrin (EZR) using HepaRG (AID 2283491)
How it was run: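 Differentiated human HepaRG cells, 48 h after plating, were exposed in serum-free induction medium for 48 hours to eight half-log concentrations up to 100 uM in 0.5% DMSO. EZR mRNA was measured by TaqMan qRT-PCR, normalized to ACTB, GAPDH and POLR2A, and fitted bidirectionally against DMSO.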

[8] = read-out: CYP3A5 (gene 1577); experiment: LTEA_HepaRG_CYP3A5: Life Technologies and Expression Analysis (LTEA) Assay for CYP3A5 using HepaRG (AID 2283493)
How it was run: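 Readout was CYP3A5 mRNA by qRT-PCR. HepaRG cultures were exposed for 48 h in serum-free induction medium to chemicals at up to 100 uM, and responses were fitted in both directions relative to DMSO vehicle.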

[9] = read-out: Fatty Acid-Binding Protein 1 (FABP1), FABP1 (gene 2168); experiment: LTEA_HepaRG_FABP1: Life Technologies and Expression Analysis (LTEA) Assay for Fatty Acid-Binding Protein 1 (FABP1) using HepaRG (AID 2283494)
How it was run: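 qRT-PCR readout of FABP1 transcript (normalized to three housekeeping genes) after 48 h chemical exposure of HepaRG cells; eight concentrations, half-log steps, max 100 uM, 0.5% DMSO vehicle; gain or loss fitted relative to DMSO baseline.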

[10] = read-out: Cytochrome P450 4A22 (Homo sapiens) (UniProt Q5TCH4); experiment: LTEA_HepaRG_CYP4A22: Life Technologies and Expression Analysis (LTEA) Assay for Cytochrome P450 4A22 (CYP4A22) using HepaRG (AID 2283495)
How it was run: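 qRT-PCR of CYP4A22 mRNA (Fluidigm TaqMan, normalized to three housekeeping genes) after 48 h chemical exposure of HepaRG cells; 8-point half-log series, top 100 uM, 0.5% DMSO vehicle. Bidirectional curve fitting vs DMSO baseline.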

[11] = read-out: Cytochrome P450 7A1 (Homo sapiens) (UniProt P22680); experiment: LTEA_HepaRG_CYP7A1: Life Technologies and Expression Analysis (LTEA) Assay for Cytochrome P450 7A1 (CYP7A1) using HepaRG (AID 2283496)
How it was run: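 Using 0.5% DMSO as vehicle and baseline, chemicals were tested in duplicate over an 8-point range from 100 uM on HepaRG cells for 48 h; qRT-PCR signals were normalised to ACTB, GAPDH and POLR2A.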

[12] = read-out: Glutathione S-Transferase (GSTA2), GSTA2 (gene 2939); experiment: LTEA_HepaRG_GSTA2: Life Technologies and Expression Analysis (LTEA) Assay for Glutathione S-Transferase (GSTA2) using HepaRG (AID 2283497)
How it was run: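 qRT-PCR readout of GSTA2 transcript, normalized to three housekeeping genes, fitted bidirectionally against 0.5% DMSO baseline. Differentiated HepaRG cells received compound for 48 h at 8 concentrations (top 100 uM, half-log steps).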

[13] = read-out: Glutamate-cysteine ligase catalytic (GCLC), GCLC (gene 2729); experiment: LTEA_HepaRG_GCLC: Life Technologies and Expression Analysis (LTEA) Assay for Glutamate-cysteine ligase catalytic (GCLC) using HepaRG (AID 2283498)
How it was run: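 HepaRG, 48 h exposure, 8-pt half-log series from 100 uM, 0.5% DMSO vehicle; TaqMan qRT-PCR for GCLC mRNA, housekeeping-normalized; bidirectional curve fit vs DMSO baseline.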

[14] = read-out: growth arrest and DNA damage 45 (GADD45G), GADD45G (gene 10912); experiment: LTEA_HepaRG_GADD45G: Life Technologies and Expression Analysis (LTEA) Assay for growth arrest and DNA damage 45 (GADD45G) using HepaRG (AID 2283499)
How it was run: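 Differentiated human HepaRG cells in serum-free induction medium were exposed for 48 h to 8 half-log concentrations up to 100 uM in 0.5% DMSO, in duplicate. GADD45G mRNA was measured by TaqMan qRT-PCR, normalised to ACTB, GAPDH and POLR2A, and fitted bidirectionally against DMSO.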

[15] = read-out: Glutamate-cysteine ligase regulatory (GCLM), GCLM (gene 2730); experiment: LTEA_HepaRG_GCLM: Life Technologies and Expression Analysis (LTEA) Assay for Glutamate-cysteine ligase regulatory (GCLM) using HepaRG (AID 2283500)
How it was run: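 In this multiplexed HepaRG gene-expression assay, GCLM mRNA change after 48 h treatment (8 concentrations, max 100 uM) was scored against DMSO by bidirectional curve fitting.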

[16] = read-out: Glutathione S-transferase M3 (GSTM3), GSTM3 (gene 2947); experiment: LTEA_HepaRG_GSTM3: Life Technologies and Expression Analysis (LTEA) Assay for Glutathione S-transferase M3 (GSTM3) using HepaRG (AID 2283501)
How it was run: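 Differentiated HepaRG cells in serum-free induction medium were exposed in duplicate for 48 h to 8 half-log concentrations up to 100 uM in 0.5% DMSO. GSTM3 mRNA was measured by TaqMan qRT-PCR, normalized to ACTB/GAPDH/POLR2A, and fitted bidirectionally versus DMSO.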

[17] = read-out: Heat shock 70 kDa protein 1 (HSPA1A), gene 3303; experiment: LTEA_HepaRG_HSPA1A: Life Technologies and Expression Analysis (LTEA) Assay for Heat shock 70 kDa protein 1 (HSPA1A) using HepaRG (AID 2283502)
How it was run: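 An oxidative-stress marker readout: HepaRG cells treated 48 h in duplicate with an eight-point series (highest 100 uM) had HSPA1A mRNA quantified by TaqMan qRT-PCR. Activity was fitted in both directions using 0.5% DMSO as baseline.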

[18] = read-out: Hypoxia-inducible factor 1-alpha (Homo sapiens) (UniProt Q16665); experiment: LTEA_HepaRG_HIF1A: Life Technologies and Expression Analysis (LTEA) Assay for Hypoxia-inducible factor 1 (HIF1A) Trancription factor using HepaRG (AID 2283503);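 note: HIF1A transcript by TaqMan qRT-PCR normalized to ACTB GAPDH and POLR2A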
How it was run: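 Gain- or loss-of-signal HIF1A mRNA changes are fitted against a DMSO baseline. HepaRG cultures receive eight concentrations, highest 100 uM, for 48 h in serum-free induction medium with 0.5% DMSO.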

[19] = read-out: DNA damage-inducible transcript 3 (DDIT3), DDIT3 (gene 1649); experiment: LTEA_HepaRG_DDIT3: Life Technologies and Expression Analysis (LTEA) Assay for DNA damage-inducible transcript 3 (DDIT3) using HepaRG (AID 2283488)
How it was run: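 Eight-point concentration-response (100 uM highest, half-log dilutions) in HepaRG, 48 h, duplicate wells. Endpoint: qRT-PCR mRNA, normalized (ACTB, GAPDH, POLR2A), bidirectional fitting with DMSO as baseline.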

Measured: AC50

Sequence of Hypoxia-inducible factor 1-alpha (Homo sapiens) (Q16665 whole entry, looked up): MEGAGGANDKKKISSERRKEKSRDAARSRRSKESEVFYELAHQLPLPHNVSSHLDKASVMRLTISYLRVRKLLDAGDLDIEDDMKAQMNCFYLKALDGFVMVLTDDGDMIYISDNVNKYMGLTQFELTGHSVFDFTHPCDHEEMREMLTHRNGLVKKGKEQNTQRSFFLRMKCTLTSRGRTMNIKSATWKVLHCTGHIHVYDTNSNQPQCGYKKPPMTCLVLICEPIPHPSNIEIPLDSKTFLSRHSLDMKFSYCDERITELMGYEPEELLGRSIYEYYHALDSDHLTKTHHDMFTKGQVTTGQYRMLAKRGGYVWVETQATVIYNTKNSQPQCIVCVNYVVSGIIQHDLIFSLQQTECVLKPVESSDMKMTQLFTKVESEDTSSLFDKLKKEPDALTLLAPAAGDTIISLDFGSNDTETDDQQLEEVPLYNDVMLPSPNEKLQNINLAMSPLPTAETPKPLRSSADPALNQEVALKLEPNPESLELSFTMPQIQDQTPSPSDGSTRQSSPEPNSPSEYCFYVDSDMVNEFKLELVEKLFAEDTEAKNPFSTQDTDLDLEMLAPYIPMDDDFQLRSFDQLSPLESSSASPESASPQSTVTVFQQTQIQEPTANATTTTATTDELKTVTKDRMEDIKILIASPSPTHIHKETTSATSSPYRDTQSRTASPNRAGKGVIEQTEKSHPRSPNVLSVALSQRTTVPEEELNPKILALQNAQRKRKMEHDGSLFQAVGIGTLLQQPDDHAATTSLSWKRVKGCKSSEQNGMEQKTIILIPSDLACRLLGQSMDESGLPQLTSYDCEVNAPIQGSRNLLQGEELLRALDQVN
Sequence of Cytochrome P450 3A4 (Homo sapiens) (P08684 whole entry, looked up): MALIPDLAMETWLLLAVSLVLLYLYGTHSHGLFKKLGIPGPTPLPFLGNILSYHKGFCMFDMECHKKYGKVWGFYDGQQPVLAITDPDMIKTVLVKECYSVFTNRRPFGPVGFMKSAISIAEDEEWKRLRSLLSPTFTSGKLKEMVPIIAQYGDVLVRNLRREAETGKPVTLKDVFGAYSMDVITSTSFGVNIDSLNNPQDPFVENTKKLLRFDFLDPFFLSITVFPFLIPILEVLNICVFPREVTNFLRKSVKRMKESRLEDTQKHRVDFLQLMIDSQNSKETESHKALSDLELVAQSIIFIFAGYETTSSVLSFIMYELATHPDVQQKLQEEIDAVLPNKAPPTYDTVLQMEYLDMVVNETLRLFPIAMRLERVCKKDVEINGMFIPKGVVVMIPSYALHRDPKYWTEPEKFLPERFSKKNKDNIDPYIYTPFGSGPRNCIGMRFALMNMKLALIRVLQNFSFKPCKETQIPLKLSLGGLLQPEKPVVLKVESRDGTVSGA

CCN(CC)CCOc1ccc(C(=C(Cl)c2ccccc2)c2ccccc2)cc1
active: [1] 80.9 µM | [2] 14.6 µM | [3] 19.3 µM | [6] 81.3 µM | [7] 67.8 µM | [10] 13.3 µM | [11] 13.3 µM | [12] 78.6 µM | [15] 78 µM
inactive: [4] | [5] | [8] | [9] | [13] | [14] | [16] | [17] | [18]

O=C1OC(c2ccc(O)cc2)(c2ccc(O)cc2)c2ccccc21
active: [1] 82 µM | [3] 80.1 µM | [8] 62.1 µM | [11] 50 µM | [12] 78.5 µM | [13] 32 µM | [16] 50 µM | [17] 50 µM
inactive: [2] | [5] | [6] | [7] | [9] | [10] | [14] | [15]

O=C1c2c(O)cccc2Cc2cccc(O)c21
not listed: [11] | [19]
inactive: all other assays above

Cc1ccc(-c2cc(C(F)(F)F)nn2-c2ccc(S(N)(=O)=O)cc2)cc1
active: [2] 38.2 µM | [3] 6 µM | [19] 68.8 µM | [8] 82 µM | [9] 50 µM | [12] 82.1 µM | [13] 50 µM | [14] 67.5 µM
not listed: [4]
inactive: all other assays above

N[C@@H](Cc1c[nH]c2ccccc12)C(=O)O
not listed: [11] | [19]
inactive: all other assays above

CCCCC(CC)COP(=O)(OCC(CC)CCCC)OCC(CC)CCCC (centres undefined)
active: [2] 19.3 µM | [4] 5.79 µM
not listed: [11] | [19]
inactive: all other assays above

CCc1nc(N)nc(N)c1-c1ccc(Cl)cc1
active: [1] 44.5 µM | [2] 26 µM | [3] 64.2 µM | [10] 60.7 µM | [11] 2.6 µM | [12] 41.8 µM | [14] 78.1 µM
not listed: [4] | [18] | [19]
inactive: all other assays above
